# Compounds with a hit are over-represented: about 6.9% of the library has one in this group of screens.
# BAZ2B inh: blocks human BAZ2B | Q9UIF8 | AlphaScreen BAZ2B-H3K14Ac peptide displacement | Potency, µM (titrated, usually from 114 µM), for inactives: top-dose activity change, negative = inhibition, actives largely listed as inhibitors | 360,000 tested, 4.4% active; note: % is set by controls: 0 for no effect and ±100 for the full control effect; nearly all actives have a fitted effect of over 60% in size
#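 Multi-concentration screen (max 110 uM) measuring displacement of acetylated histone H3 peptide from BAZ2B by AlphaScreen, using 50 nM protein, 50 nM peptide and 10 ug/mL streptavidin donor plus Ni-chelate acceptor beads.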
# JMJD2A Tudor: blocks the human JMJD2A Tudor domain; O75164; Potency, µM (top dose mostly 114 µM), inactives show at the top dose activity change, negative = inhibition, actives largely listed as inhibitors; 390,000 tested, 4.4% active; AID 504339; AlphaScreen JMJD2A-Tudor / H3K4me3 peptide binding; note: % is set by controls: 0 for no effect and ±100 for the full control effect; nearly all actives have a fitted effect of over 50% in size
# PLK1 PBD block: PLK1 (human) polo-box domain binding inhibition | 360,000 tested, 2.8% active | Potency, µM, for inactives: max response, negative = inhibition, most hits filed as inhibitors | Plk1 PBD binding of FITC phosphopeptide, fluorescence polarization; note: series mostly up to about 57 µM; % is set by controls: 0 for no effect and ±100 for the full control effect; nearly all actives have a fitted effect of over 65% in size
# Target sequence (P53350 whole entry, looked up, the tested form may be a part): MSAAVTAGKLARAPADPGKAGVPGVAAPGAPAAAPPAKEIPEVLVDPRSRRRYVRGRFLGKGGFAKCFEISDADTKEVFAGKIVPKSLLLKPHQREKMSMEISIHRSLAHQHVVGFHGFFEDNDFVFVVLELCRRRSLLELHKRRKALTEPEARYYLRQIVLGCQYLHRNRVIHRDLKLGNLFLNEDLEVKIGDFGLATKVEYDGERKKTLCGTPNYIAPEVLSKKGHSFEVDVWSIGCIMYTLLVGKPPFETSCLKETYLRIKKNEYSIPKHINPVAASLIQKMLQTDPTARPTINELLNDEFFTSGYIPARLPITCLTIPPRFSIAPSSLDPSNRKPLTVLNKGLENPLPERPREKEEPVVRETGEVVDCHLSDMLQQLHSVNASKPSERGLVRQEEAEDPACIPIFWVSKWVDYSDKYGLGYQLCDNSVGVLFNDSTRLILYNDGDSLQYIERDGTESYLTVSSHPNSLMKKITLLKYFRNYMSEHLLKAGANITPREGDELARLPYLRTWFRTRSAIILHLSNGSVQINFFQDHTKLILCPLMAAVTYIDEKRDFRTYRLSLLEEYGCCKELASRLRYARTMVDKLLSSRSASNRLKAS
# L3MBTL1 inh: L3MBTL1 (human) inhibition; Potency, µM (series often up to 57.1 µM), for the others: at the top dose activity, negative = inhibition, usual class: inhibitors; Q9Y468; AlphaScreen L3MBTL1–H3K9me1 peptide binding; 230,000 tested, 0.66% active; note: % is set by controls: 0 for no effect and ±100 for the full control effect; nearly all actives have a fitted effect of over 60% in size
#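 L3MBTL1 (50 nM) pre-complexed 30 min with biotinylated H3(1-15)K9me1 peptide (75 nM), then compounds added for 30 min at room temperature; AlphaScreen streptavidin donor/nickel chelate acceptor beads (10 ug/mL final) read after 30 min dark incubation.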
# HP1b binding inh: blocks HP1-beta chromodomain binding to methylated histone tails | P83916 | AlphaScreen HP1-beta / biotin-H3K9me3 peptide binding | Potency, µM (series often up to 114 µM), inactives show at the highest dose activity change, negative = inhibition, most hits filed as inhibitors | 390,000 tested, 0.56% active; note: nearly all actives have a fitted effect of over 70% in size
#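 AlphaScreen: HP1-beta (50 nM) preformed 30 min with biotin-H3(1-18)K9me3 peptide (50 nM) in PBS pH 7.4, 0.01% Tween-20. Compound added for 30 min at RT, then streptavidin donor/nickel chelate acceptor beads (10 ug/mL) for 30 min.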
# VDR inhibitor: vitamin D3 receptor (human) inhibition; P11473; VDR-SRC2-3 peptide fluorescence polarization, 2 h; Potency, µM, inactives show max response, negative = inhibition, actives largely listed as inhibitors; 400,000 tested, 0.93% active; AID 504847; note: % is set by controls: 0 for no effect and ±100 for the full control effect
#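 Fluorescence polarization assay of small-molecule disruption of VDR binding to coregulator peptide SRC2-3. Compounds and controls pin-transferred, then read after 2 h incubation at ambient room temperature.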
# The depositor's hits bear a star; ? = inconclusive; · = not tested or not shown; [ ] = remark or other dose. Calls come from the whole dose curve; as a rule, active = well fitted curve in the direction sought with a large enough effect; inconclusive = small, poorly fitted or top-dose-only effect, or another doubt; inactive = no such curve, though single readings can be large; an effect the other way counts as inactive or inconclusive. Potency is the fitted concentration of half-maximal effect.
SMILES,BAZ2B inh,JMJD2A Tudor,PLK1 PBD block,L3MBTL1 inh,HP1b binding inh,VDR inhibitor
Cc1ccc(CN2C(=O)N/C(=C\c3ccc(-c4ccc(C(=O)O)cc4C)o3)C2=O)cc1,40µM*,?,?,?,-21%,-25%
CC(=O)c1ccc(C2CC34CNS(=O)(=O)C3CC2O4)cc1 (stereo not drawn),·,79µM*,·,·,-23%,3%
C/C(=N\NC(=S)Nc1cccc(C)c1)c1ccco1,-8%,?,?,-11%,?,-2%
COc1cccc(Cn2c(=O)cnc3cnc(Oc4ccccc4)nc32)c1,·,·,·,·,·,-12%
CN(CCC#N)S(=O)(=O)c1cc2c3c(c1)CCN3C(=O)CC2,-9%,-1%,-1%,·,14%[57 µM],-10%
O=C(Nc1cccc([N+](=O)[O-])c1)c1cnccn1,50µM*,?,-17%,-9%,17%,-1%
O=C1CCCC2=C1C1(CCCC1)N=C(Nc1nc3cc(Cl)ccc3o1)N2,·,-21%,·,·,·,·
CCN(CC)c1ccc(/C=N/NC(=O)CNC(=O)C2COc3ccccc3O2)c(O)c1 (stereo not drawn),-32%,50µM*,3%,·,-15%,-6%
CCN(c1ccccc1)S(=O)(=O)c1ccc(Cl)c(NC(=O)CNCc2ccccc2OC)c1,·,3.2µM*,-10%,-10%,?,4%
Cc1ccc(C)c(S(=O)(=O)N2CCCOC2CNC(=O)C(=O)NCCCn2ccnc2)c1 (stereo not drawn),45µM*,-33%,-5%,-23%,?,-4%
O=C(c1ccc(CSc2nc3ccncc3[nH]2)cc1)N1CCCCC1,79µM*,20µM*,2%,5%,?,-9%
CN1CCN(c2ncc3c(n2)CCN(Cc2cc(Br)cs2)C3)CC1,?,56µM*,·,·,-2%,12%
CN(CC(=O)Nc1ccc(N2CCOCC2)cc1)CC(=O)Nc1ccc([N+](=O)[O-])cc1Br,-27%,-20%,-8%,23%,16%,13%
Cc1cc(C)c(S(=O)(=O)N2CCCOC2CNC(=O)C(=O)NCCCn2ccnc2)c(C)c1 (stereo not drawn),?,1%,2%,-7%,20%,6%
COc1ccc2ccccc2c1C1CC(=O)N2CN(C3CCCCC3)CSC2=C1C#N (stereo not drawn),?,?,13µM*,-14%,?,89µM*
COc1ccc(-c2nnc(SCc3nnc(-c4ccc(Cl)cc4)o3)n2-c2ccccc2)cc1,-11%,-34%,2%,·,10%,7%
COc1cccc(CNc2ccccc2O)c1OCc1ccccc1F,32µM*,45µM*,-13%,?,45µM*,-4%
CCNC(=S)NNC(=O)c1cccn(Cc2ccc(Cl)cc2Cl)c1=O,-3%,-18%,-13%,-6%,24%,-3%
N#CC1=C(N)OC(c2ccccc2)=C(C#N)C1c1ccc2c(c1)OCO2 (stereo not drawn),-30%,?,12µM*,·,8%,3%
COc1ccc(C2Nc3ccc(NC(=O)CO)cc3C(=O)N2Cc2cccc(Cl)c2)cc1COc1ccc(NC(C)=O)cc1 (stereo not drawn),·,56µM*,·,·,-9%,-8%
COc1ccc(C(=O)NNC(=S)NC(=O)/C=C/c2cccs2)cc1,-6%,-22%,-21%,1%,11%,17%
CC(C)(C)OC(=O)n1c2ccsc2c2cnn(Cc3ccccc3F)c(=O)c21,·,-18%,·,·,·,·
Cc1ccccc1OC1=NS(=O)(=O)c2ccccc21,-32%,?,30µM*,3%,14%,-12%
O=C(N/N=C/c1ccc(N2CCOCC2)cc1)c1ccccc1OCCOc1ccccc1,9%,-35%[11.4 µM],3µM*,·,10%,?
O=c1c(-c2cccc(F)c2)nc2cncnc2n1Cc1ccccc1Cl,·,·,·,·,·,12%
Cc1cccc(C)c1OCCN1CCCC1,?,25µM*,4%,·,?,9%
C=C1C(=O)[C@]23[C@H](O)[C@H]1CC[C@H]2[C@@]12COC3(O)[C@H](O)[C@@H]1C(C)(C)CC[C@@H]2O,·,·,·,·,·,7.1µM*

# Screens deposited in PubChem by National Center for Advancing Translational Sciences (NCATS).
